A selection: hits, their analogues and other compounds. The true share with any hit is near 10%.
GLS inh: qHTS for Inhibitors of Glutaminase (GLS) | Glutaminase kidney isoform, mitochondrial (Homo sapiens), O94925 | GLS enzymatic activity, qHTS titration | Potency, µM (highest dose often 45.5 µM), without a hit: at the top dose activity change, negative = inhibition, most hits filed as inhibitors | actives 0.21% (n = 410,000) | AID 624170, 2012; note: % is set by controls: 0 for no effect and ±100 for the full control effect
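Read-out is an Amplex red fluorescence increase coupled through glutamate oxidase and HRP, measured before and after 30 min room-temperature incubation. hKGA is in 45 mM KH2PO4 (pH 8.2) with 0.02% Tween-20; glutamine added as 1mM solution.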
HP1b chromo inh: HTS for Inhibitors of HP1-beta Chromodomain Interactions with Methylated Histone Tails; Chromobox protein homolog 1 (Homo sapiens), P83916; AlphaScreen HP1-beta / biotin-H3K9me3 peptide binding; Potency, µM (top dose mostly 114 µM), for the others: at the top dose activity change, negative = inhibition, hits mostly inhibitors; actives 0.56% (n = 390,000); note: nearly all actives have a fitted effect of over 70% in size
Target sequence (P83916 whole entry, looked up): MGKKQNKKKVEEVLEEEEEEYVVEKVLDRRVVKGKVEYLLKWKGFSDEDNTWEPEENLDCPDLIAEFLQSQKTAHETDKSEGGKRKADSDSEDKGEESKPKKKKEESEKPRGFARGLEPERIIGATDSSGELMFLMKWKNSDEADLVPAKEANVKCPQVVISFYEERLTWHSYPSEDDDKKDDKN
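HP1-beta protein (50 nM final) preincubated 30 min at room temperature with biotinylated H3(1-18)K9me3 peptide (50 nM) in PBS pH 7.4, 0.01% Tween-20, then compound added for 30 min. AlphaScreen streptavidin donor/nickel chelate acceptor beads (10 ug/mL final), 30 min dark, luminescence read.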
BAZ2B block: qHTS Assay for Inhibitors of BAZ2B. Bromodomain adjacent to zinc finger domain protein 2B (Homo sapiens), Q9UIF8. AlphaScreen BAZ2B-H3K14Ac peptide displacement. Potency, µM (doses to about 114 µM), for the others: top-dose activity change, negative = inhibition, actives largely listed as inhibitors. actives 4.4% (n = 360,000). AID 504333, 2011; note: % is set by controls: 0 for no effect and ±100 for the full control effect; nearly all actives have a fitted effect of over 60% in size
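In this displacement format the biotinylated H3(5-23) peptide acetylated at Lys14 serves as ligand at 50 nM, with BAZ2B at 50 nM in PBS pH 7.4 containing 0.01% Tween-20. Donor and acceptor beads are 10 ug/mL final.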
JMJD2A Tudor inh: qHTS Assay for Inhibitors of JMJD2A-Tudor Domain; Lysine-specific demethylase 4A (Homo sapiens), O75164; AlphaScreen JMJD2A-Tudor / H3K4me3 peptide binding; Potency, µM (top dose mostly 114 µM), without a hit: top-dose activity change, negative = inhibition, most hits filed as inhibitors; actives 4.4% (n = 390,000); note: % is set by controls: 0 for no effect and ±100 for the full control effect; nearly all actives have a fitted effect of over 50% in size
G9a inh: qHTS Assay for Inhibitors of Histone Lysine Methyltransferase G9a | Histone-lysine N-methyltransferase EHMT2 (Homo sapiens), Q96KQ7 | G9a H3K9 monomethylation, AlphaScreen, 2 h | Potency, µM (top dose mostly 102 µM), for inactives: top-dose activity, negative = inhibition, hits mostly inhibitors | actives 8.8% (n = 350,000) | AID 504332, 2011; note: % is set by controls: 0 for no effect and ±100 for the full control effect; nearly all actives have a fitted effect of over 75% in size
Target sequence (Q96KQ7 913-1193 limits assumed): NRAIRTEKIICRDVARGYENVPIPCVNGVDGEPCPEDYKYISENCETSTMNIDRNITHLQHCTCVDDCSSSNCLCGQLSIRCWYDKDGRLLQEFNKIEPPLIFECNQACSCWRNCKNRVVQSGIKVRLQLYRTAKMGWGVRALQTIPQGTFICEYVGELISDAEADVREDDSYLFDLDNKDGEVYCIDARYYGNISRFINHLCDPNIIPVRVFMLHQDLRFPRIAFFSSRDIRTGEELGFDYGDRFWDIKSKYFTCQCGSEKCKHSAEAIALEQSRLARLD
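G9a (20 nM) preincubated 15 min RT with compounds, then 500 nM biotinylated H3K9 peptide and 20 uM SAM added; 2 h RT reaction. Monomethyl-H3K9 product detected by AlphaScreen with anti-H3K9me1 antibody, streptavidin donor and anti-rabbit IgG acceptor beads.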
Starred values were filed as active, the others as inactive; ? = inconclusive; nt = not tested or not shown; ! = repeats disagree; [ ] = another dose, or the depositor's remark. Calls come from the whole dose curve; as a rule, active = well fitted curve in the direction sought with a large enough effect; inconclusive = small, poorly fitted or top-dose-only effect, or another doubt; inactive = no such curve, though single readings can be large; an effect the other way counts as inactive or inconclusive. Potency is the fitted concentration of half-maximal effect.

SMILES	GLS inh	HP1b chromo inh	BAZ2B block	JMJD2A Tudor inh	G9a inh
COc1ccccc1N1CCN(C(=O)c2cc(-c3ccc(F)cc3)[nH]c2C)CC1	13%	?	?	56µM*	50µM*
CC1(C)O[C@H]2C[C@@H]3[C@H]4CCC5=CC(=O)C=C[C@]5(C)[C@@]4(F)[C@@H](O)C[C@]3(C)[C@]2(C(=O)CO)O1	-9%	nt	nt	nt	19%[59 µM]
COC(=O)c1ccc(CCc2cc(O)ccc2O)cc1	?	?	nt	6.3µM*	nt
CC1(C)CC(=O)C(C(c2cccnc2)C2C(=O)CC(C)(C)CC2=O)C(=O)C1	7%	32%	-1%	-32%	50µM*
CCOC(=O)c1cnc(N2CCN(c3ccc(OC)cc3)CC2)c2ccccc12	2%	1%[57 µM]	?	?	14µM*
O=C(CSC1=NNC(c2ccccn2)S1)Nc1ccccc1 (stereo not given)	11%	42%	5.6µM*	6.3µM*	?
O=C(Cn1nc(CNc2ccc(Br)cc2)[n+]2c1CCCCC2)c1ccc([N+](=O)[O-])cc1	11%	-18%	?	-32%	71µM*
CC(=O)O[C@@H]1C(=O)[C@@]2(C)[C@H](O)C[C@H]3OC[C@]3(OC(C)=O)[C@@H]2[C@H](OC(=O)c2ccccc2)[C@@]2(O)C[C@H](OC(=O)[C@@H](O)[C@@H](NC(=O)c3ccccc3)c3ccccc3)C(C)=C1C2(C)C (stereo in doubt)	nt	nt	nt	nt	16%[21.5 µM]
CN(Cc1ccccc1)C(=O)[C@@H]1CCCN1C(=O)[C@@H]1CCCN1C(=O)c1ccccc1	1%	nt	nt	nt	nt
N#CC1=C2SCN(Cc3ccccc3)CN2C(=O)CC1c1cccs1 (stereo not given)	6%	-21%	-14%	-28%	2µM*
Oc1c(C(Nc2nc3ccccc3s2)c2ccco2)ccc2cccnc12 (stereo not given)	-2%	-4%	50µM*	?	25µM*
CC(=O)Nc1ccc(NC(=O)C(C)Sc2nc3nc(C)cc(C)n3n2)cc1 (stereo not given)	-4%	23%	4%	-5%	10%[0.501 µM]
Cc1ccccc1C(=O)NC(CC(C)C)C(=O)NN1C(=O)c2ccccc2C1=O (stereo not given)	11%	9%	-9%	-1%	10%
CCn1c(C)[n+](CCOCC[n+]2c(C)n(CC)c3cc(Cl)c(Cl)cc32)c2cc(Cl)c(Cl)cc21	1%	-3%	0%	22µM*	?
CCNC(=O)CC1SC(=Nc2cccc3ccccc23)N(C)C1=O (stereo not given)	-2%	16%	3%	-14%	50µM*
CCOC(=O)c1cccc(NC(=O)c2cnc(N3CCCCC3)c3ccccc23)c1	-6%	35%[57 µM]	-3%	10%	23%[59 µM]
O=C(NCc1ccc(F)cc1F)Nc1cnccc1C(F)(F)F	-8%	61%	0%	5%	9%[12.7 µM]
COC(C(=O)Nc1c(F)cccc1F)c1ccccc1 (stereo not given)	-4%	23%	2%	-1%	-7%
O=C(Nc1cccc2cccnc12)OCc1ccccc1	nt	12%	nt	-27%	nt
CN1CCN(CCCN2c3ccccc3Sc3ccc(S(=O)(=O)N(C)C)cc32)CC1	12%	38%	?	-4%	10µM*
O=C(CSc1nnc(SCc2ccc(Cl)cc2)s1)N/N=C/c1c(Cl)cccc1Cl	-3%	33%	7%	-8%	17%[59 µM]
C=CCc1cc(OC)ccc1OCCCCn1cncn1	0%	?	50µM*	5.6µM*	28µM*
CN1CCN(c2ccccc2NC(=O)c2ccc(N3CCCC3)c([N+](=O)[O-])c2)CC1	2%	?	?	56µM*	50µM*
O=[N+]([O-])c1cccc(S(=O)(=O)c2ccc(NCCO)c([N+](=O)[O-])c2)c1	?	?	-28%	14µM*	-29%
CC(=O)c1c(C)[nH]c(=S)c(C#N)c1-c1ccc(Cl)cc1	24%	14%	-18%	?	4.5µM*
SMILES	GLS inh	HP1b chromo inh	BAZ2B block	JMJD2A Tudor inh	G9a inh
COc1ccccc1/C=C/C(=O)OC(C)CN1CCOCC1 (stereo not given)	-3%	27%	-4%	?	-1%[59 µM]
Cc1noc(C)c1-c1ccc(C(=O)Nc2cccc(C(F)(F)F)c2)c2occc12	-8%	nt	nt	nt	nt
Cc1cccc(C)c1NC(=O)CN(CC(=O)O)CC(=O)O	1%	nt	nt	nt	-7%[12.7 µM]
Cc1cc(C)c(S(=O)(=O)NCc2csc(-c3ccccc3)n2)c(C)c1	-6%	50%	26%	7%	25%[59 µM]
O=C(/C=C/C(=O)N1CCc2ccccc2C1)N1CCc2ccccc2C1	-3%	28%	-14%	-15%	0%[59 µM]
Fc1ccc2c(c1)C(c1ccc(N3CCOCC3)cc1)=NNC(c1cccs1)=N2	8%	-37%	35µM*	25µM*	20µM*
CCOC(=O)C1CCN(C2=C(NS(=O)(=O)c3ccc(Cl)cc3)C(=O)c3ccccc3C2=O)CC1	34%	?	8.9µM*	11µM*	4.5µM*

Screens deposited in PubChem by National Center for Advancing Translational Sciences (NCATS).
